# From PubChem BioAssay (NCATS)
# Results filed as inconclusive are left out. A call without a number means that no potency is given here. The source made the active and inactive calls. The call rests on the fitted dose curve.
# Assays:
# [1] = Primary qHTS for inhibitors of SARS-S pseudo-typed particle cell entry (AID 1479145); settings: SARS-S pseudotyped particle cell entry, luciferase reporter; series mostly up to 57.1 µM; further: nearly all actives have a fitted effect of over 45% in size
# [2] = Primary qHTS for Huh7 cytotoxicity: counterscreen for inhibitors of MERS-S pseudotyped particle cell entry (AID 1479147); settings: cell viability read-out; series mostly up to 57.1 µM; further: potency means the concentration at half of the fitted maximal effect
# [3] = Primary qHTS for inhibitors of MERS-S pseudo-typed particle cell entry (AID 1479149); settings: MERS-S pseudotyped particle entry, luciferase; series mostly up to 57.1 µM; further: nearly all actives have a fitted effect of over 60% in size
# [4] = Primary qHTS for Vero E6 cytotoxicity: counterscreen for inhibitors of SARS-S pseudo-typed particle cell entry (AID 1479150); settings: cell viability; series mostly up to 57.1 µM; further: potency means the concentration at half of the fitted maximal effect
# [5] = Cytotoxicity counterscreen for inhibitors of SARS-CoV-2 cell entry (AID 1645845); settings: cell viability (SARS-CoV-2 entry assay cells); series mostly up to 57.1 µM; further: nearly all actives have a fitted effect of over 50% in size; further: potency means the concentration at half of the fitted maximal effect
# How it was run: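 ATP-content luminescence (ATPLite 1step, 15 min RT) read after 48 h compound exposure of Expi293F cells stably expressing human ACE2; normalized to cells-only wells and media-only wells.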
# [6] = Primary qHTS to identify inhibitors of SARS-CoV-2 cell entry (AID 1645846); settings: SARS-CoV-2 pseudovirus cell entry assay, luminescence; activity change, negative = inhibition: at 57.1 µM (top of the series) unless noted; further: nearly all actives have a fitted effect of over 45% in size
# How it was run: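 Inhibition of spike-mediated entry was scored in human ACE2-transfected Expi293F cells. Particles were MLV-pseudotyped with Wuhan-Hu-1 S carrying a 19-aa C-terminal deletion; signal was luciferase after two days, scaled between spike PP and fusion-protein-free PP.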
smiles,measurement,setting,value
CN(CC(O)CO)C(=O)c1c(I)c(NC(=O)C(CO)CO)c(I)c(C(=O)N(C)CC(O)CO)c1I (stereo not given),Potency,[1],inactive
same,Potency,[2],inactive
same,Potency,[3],inactive
same,Potency,[4],inactive
same,Potency,[5],inactive
Cc1cc(=O)c(C(=O)N[C@@H](C(=O)N[C@@H]2C(=O)N3C(C(=O)O)=C(CSc4nnnn4C)CS[C@H]23)c2ccc(O)cc2)c[nH]1,Potency,[1],inactive
same,Potency,[2],inactive
same,Potency,[3],inactive
same,Potency,[4],inactive
same,Potency,[5],inactive
CCC(=O)O[C@]1(C(=O)COC(C)=O)CC[C@H]2[C@@H]3CCC4=CC(=O)CC[C@]4(C)[C@H]3[C@@H](O)C[C@@]21C,Potency,[1],inactive
same,Potency,[2],inactive
same,Potency,[3],inactive
same,Potency,[4],inactive
same,Potency,[5],inactive
same,"activity change, negative = inhibition",[6],-0.634%
NCCCC(N)C(=O)O (stereo not given),Potency,[1],inactive
same,Potency,[2],inactive
same,Potency,[3],inactive
same,Potency,[4],inactive
same,Potency,[5],inactive
CC(=O)OCC(=O)[C@@]1(O)[C@H](C)C[C@H]2[C@@H]3C[C@H](F)C4=CC(=O)C=C[C@]4(C)[C@@]3(F)[C@@H](O)C[C@@]21C,Potency,[1],inactive
same,Potency,[2],inactive
same,Potency,[3],inactive
same,Potency,[4],inactive
same,Potency,[5],inactive
same,Potency,[6],inactive
CCN(CC)CCOC(=O)c1cccnc1,Potency,[1],inactive
same,Potency,[2],inactive
same,Potency,[3],inactive
same,Potency,[4],inactive
same,Potency,[5],inactive
same,"activity change, negative = inhibition",[6],-32.2%
CCCC1C(=O)N2C(N(C)C)=Nc3ccc(C)cc3N2C1=O (stereo not given),Potency,[1],inactive
same,Potency,[2],inactive
same,Potency,[3],inactive
same,Potency,[4],inactive
same,Potency,[5],inactive
same,"activity change, negative = inhibition",[6],2.29% [at 114 µM]
CC(C)[C@H](N)C(=O)O,Potency,[1],inactive
same,Potency,[2],inactive
same,Potency,[3],inactive
same,Potency,[4],inactive
same,Potency,[5],inactive
same,"activity change, negative = inhibition",[6],-17.8%
C=C(C)CNc1ccc(C(C)C(=O)O)cc1 (stereo not given),Potency,[1],inactive
same,Potency,[2],inactive
same,Potency,[3],inactive
same,Potency,[4],inactive
same,Potency,[5],inactive
O=P(O)(O)OC(Cn1cncn1)(Cn1cncn1)c1ccc(F)cc1F,Potency,[1],inactive
same,Potency,[2],inactive
same,Potency,[3],inactive
same,Potency,[4],inactive
same,Potency,[5],inactive
same,"activity change, negative = inhibition",[6],-20.2%
CC(=O)[O][Al][O]C(C)=O,"activity change, negative = inhibition",[1],-39.3% [at 11.4 µM] (inactive)
same,outcome,[2],inactive [at 11.4 µM]
same,outcome,[3],inactive [at 11.4 µM]
same,"activity change, negative = cytotoxicity",[4],-2.68% [at 11.4 µM] (inactive)
same,outcome,[5],inactive [at 11.3 µM]
same,"activity change, negative = inhibition",[6],-37.2% [at 11.3 µM]
CC1(C)S[C@@H]2[C@H](NC(=O)[C@H](NC(=O)N3CCNC3=O)c3ccccc3)C(=O)N2C1C(=O)O (stereo not given in full),Potency,[1],inactive
same,Potency,[2],inactive
same,Potency,[3],inactive
same,Potency,[4],inactive
same,Potency,[5],inactive
CC1(O)CCC(C(C)(C)O)CC1 (stereo not given),Potency,[1],inactive
same,Potency,[2],inactive
same,Potency,[3],inactive
same,Potency,[4],inactive
same,Potency,[5],inactive
same,Potency,[6],inactive
CCCCCCCCCCCCCCCC(=O)OC1C(SC)OC(C(NC(=O)C2CC(CCC)CN2C)C(C)Cl)C(O)C1O (stereo not given),Potency,[1],inactive
same,Potency,[2],inactive
same,Potency,[3],inactive
same,Potency,[4],inactive
same,Potency,[5],inactive
same,"activity change, negative = inhibition",[6],-14%
CCCCC[C@H](O)/C=C/[C@@H]1[C@@H](C/C=C/CCCC(=O)O)[C@@H](O)C[C@H]1O,Potency,[1],inactive
same,Potency,[2],inactive
same,Potency,[3],inactive
same,Potency,[4],inactive
same,Potency,[5],inactive
same,"activity change, negative = inhibition",[6],-6.41%
CN=C(NC)NCc1ccccc1,Potency,[1],inactive
same,Potency,[2],inactive
same,Potency,[3],inactive
same,Potency,[4],inactive
same,Potency,[5],inactive
same,"activity change, negative = inhibition",[6],-12.2%
O=C(O)C1CCc2cc(C3CCCCC3)c(Cl)cc21 (stereo not given),Potency,[1],inactive
same,Potency,[2],inactive
same,Potency,[3],inactive
same,Potency,[4],inactive
same,Potency,[5],inactive
same,"activity change, negative = inhibition",[6],-32.2%
O=P(O)(O)C(O)(Cc1cnc2ccccn12)P(=O)(O)O,outcome,[1],inactive [at 0.573 µM]
same,outcome,[2],inactive [at 0.573 µM]
same,"activity change, negative = inhibition",[3],-0.315% [at 0.573 µM] (inactive)
same,outcome,[4],inactive [at 0.573 µM]
same,outcome,[5],inactive [at 0.702 µM]
same,outcome,[6],inactive [at 0.702 µM]
CC(C)OC(=O)Nc1ccc2nc(-c3cscn3)[nH]c2c1,Potency,[1],inactive
same,Potency,[2],10 µM (active)
same,Potency,[3],inactive
same,Potency,[4],8.91 µM (active)
same,Potency,[5],7.08 µM (active)
CC1(C)S[C@@H]2[C@H](NC(=O)C(C(=O)Oc3ccc4c(c3)CCC4)c3ccccc3)C(=O)N2[C@H]1C(=O)O (stereo not given in full),Potency,[1],inactive
same,Potency,[2],inactive
same,Potency,[3],inactive
same,Potency,[4],inactive
same,Potency,[5],inactive
same,Potency,[6],inactive
Cc1cc2nc3c(=O)[nH]c(=O)nc-3n(C[C@H](O)[C@H](O)[C@H](O)COP(=O)(O)OP(=O)(O)OC[C@H]3O[C@@H](n4cnc5c(N)ncnc54)[C@H](O)[C@H]3O)c2cc1C,Potency,[1],inactive
same,Potency,[2],inactive
same,Potency,[3],inactive
same,Potency,[4],inactive
same,Potency,[5],inactive
same,"activity change, negative = inhibition",[6],-9.08% [at 27.1 µM]
CN(CCCCCCN(C)C(=O)Oc1ccc[n+](C)c1)C(=O)Oc1ccc[n+](C)c1,Potency,[1],inactive
same,Potency,[2],inactive
same,Potency,[3],inactive
same,Potency,[4],inactive
same,Potency,[5],inactive
same,"activity change, negative = inhibition",[6],-28.5%
NC(=O)[C@@H]1CC[C@@H]2CN1C(=O)N2OS(=O)(=O)O,Potency,[1],inactive
same,Potency,[2],inactive
same,Potency,[3],inactive
same,Potency,[4],inactive
same,Potency,[5],inactive
CCC=CCC=CCC=CCCCCCCCC(=O)O,Potency,[1],inactive
same,Potency,[2],inactive
same,Potency,[3],inactive
same,Potency,[4],inactive
same,Potency,[5],inactive
same,Potency,[6],inactive
OCC1OC(c2ccc(Cl)c(Cc3ccc(OC4CCOC4)cc3)c2)C(O)C(O)C1O (stereo not given),Potency,[1],inactive
same,Potency,[2],inactive
same,Potency,[3],inactive
same,Potency,[4],inactive
same,Potency,[5],inactive
same,"activity change, negative = inhibition",[6],-20.7%
O=C[C@H](O)[C@@H](O)[C@H](O)[C@H](O)CO,Potency,[1],inactive
same,Potency,[2],inactive
same,Potency,[3],inactive
same,Potency,[4],inactive
same,Potency,[5],inactive
same,Potency,[6],inactive
CCOC(=O)[C@H](CS)NCCN[C@@H](CS)C(=O)OCC,Potency,[1],inactive
same,Potency,[2],inactive
same,Potency,[3],inactive
same,Potency,[4],inactive
same,Potency,[5],inactive
same,Potency,[6],inactive
